D1 agonist: human D1 receptor agonism; P21728; HEK293 T-REx D1 cells, calcium flux, agonist mode; activation, % at 2 µM; 1% of 360,000 active; AID 504660; in the data active = activation above about 30%; also: 0% is about no effect
Target sequence (P21728 whole entry, looked up): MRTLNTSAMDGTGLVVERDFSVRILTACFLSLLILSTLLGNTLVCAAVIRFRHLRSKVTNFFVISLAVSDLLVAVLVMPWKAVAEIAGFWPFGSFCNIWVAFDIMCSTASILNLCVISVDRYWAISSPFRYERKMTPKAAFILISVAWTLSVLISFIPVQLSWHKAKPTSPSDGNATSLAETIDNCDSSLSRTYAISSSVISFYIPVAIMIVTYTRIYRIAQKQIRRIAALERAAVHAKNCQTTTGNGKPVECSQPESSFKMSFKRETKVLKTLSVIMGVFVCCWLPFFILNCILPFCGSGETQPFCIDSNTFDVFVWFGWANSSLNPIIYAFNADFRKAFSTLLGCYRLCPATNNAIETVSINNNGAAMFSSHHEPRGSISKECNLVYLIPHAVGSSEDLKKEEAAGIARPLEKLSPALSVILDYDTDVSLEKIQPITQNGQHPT
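Agonism was scored from calcium flux recorded over 180 s (1 read/s) after pintool compound addition, following a 10-cycle baseline. Cells were inducible force-coupled HEK293 TREx D1, plated overnight at 30 C and loaded with no-wash calcium dye.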
D1 PAM: enhances dopamine response at the human D1 receptor | HEK293 TREx D1 cells, calcium flux, dopamine EC20 potentiation | 0.036% of 360,000 active | AID 504651 | P21728 | potentiation, % at 10 µM; in the data active = potentiation above about 30%; also: 0% is about no effect
DRD3 antagonist: D3 dopamine receptor (human) antagonism; D3R cells, DiscoveRx beta-arrestin luminescence, antagonist mode; active compounds read low; max response, negative = inhibition, %; 2.5% of 360,000 active; AID 652054; in the data active = max response below about -50%; inconclusive = no clear call, values can overlap the other calls; also: % is scaled to controls: 0 for no effect and ±100 for the full control effect
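Cells plated overnight at 1500 cells/well, then exposed to library compounds with dopamine controls for 90 minutes at 37 degrees C. DiscoveRx reagent added for 30–60 minutes at room temperature; luminescence read, quantitative HTS format.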
D1 antag: antagonists of human D1 dopamine receptor; P21728; HEK293 TREx D1 cells, calcium flux, dopamine EC80; active compounds read low; activity change, negative = inhibition, % at 10 µM; 3.2% of 360,000 active; AID 504652; in the data active = activity change below about -30%; also: % is scaled to controls: 0 for no effect and ±100 for the full control effect
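HEK293 T-REx cells expressing inducible, force-coupled D1 receptor; no-wash Ca dye, 30–90 min RT. Cmpd → 180 s read at 1 Hz → EC80 DA → 180 s read.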
DRD3 agonist: agonists of human D3 dopamine receptor. D3R DiscoveRx beta-arrestin cells, luminescence, 90 min. 0.58% of 410,000 active. max activation, %. P35462; in the data active = max activation above about 30%; also: 0% is about no effect
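Agonist-mode cell screen: cells plated at 1500/well and incubated overnight at 37 °C, then exposed to library compounds for 90 min at 37 °C. Detection reagent was added for 30–60 min at room temperature, and luminescence was read.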
* hit, by the source's call; ? = inconclusive; . = no result given. In the library only some 6% were active in any assay of this set; here they are far more common.

SMILES	D1 agonist	D1 PAM	DRD3 antagonist	D1 antag	DRD3 agonist
O=C(NCCN1CCN(Cc2ccccc2)CC1)Nc1cc(Cl)cc(Cl)c1	30*	0	-10	2	-18
Cc1nn(C)cc1/C=N/NC(=S)Nc1ccc(Cl)cc1Cl	2	-6	-17	-23	4
CCC(=O)Nc1cc(-c2nc3ccccc3s2)c(Cl)cc1Cl	0	-3	.	4	-9
CCOC(=O)CN(C(=O)CSc1nnc(COc2ccc(OC)cc2)n1C)c1ccccc1	-1	-3	4	-46*	-2
CCNC(=O)/C(C#N)=C/c1c(N2CCN(c3ccccc3)CC2)nc2c(C)cccn2c1=O	0	-3	-69*	6	-26
Cc1ccccc1OCC(O)CN(CCO)Cc1ccccc1 (configuration not stated)	1	-1	0	-47*	2
CCc1ccc(NC(=O)C(=O)NCC(c2ccc3c(c2)OCO3)N2CCN(C)CC2)cc1 (configuration not stated)	17	-2	.	6	-7
CCc1ccc(NC(=O)[C@H](NC(=O)[C@@H]2Cc3ccccc3CN2)c2ccccc2)cc1	4	-4	-101*	0	-22
CCN(CC)C(=O)Cn1c(=O)n(CC2CCC(C(=O)NC)CC2)c(=O)c2sccc21 (configuration not stated)	0	-2	.	-6	-23
Cc1ccc(CCC2C3=C(CCCC3=O)OC3=C2C(=O)CCC3)cc1	0	-2	?	20	30*
Cc1ccc(C)c(OCc2cc(C(=O)N(C)Cc3ccccn3)no2)c1	9	5	24	-44*	5
O=C(CCN1CCCCC1)NNC(=S)NC(=O)c1ccc(Br)cc1	3	-1	5	-36*	4
COc1ccccc1N1CCN(S(=O)(=O)c2ccc(-c3ccno3)cc2OC)CC1	-1	-1	.	-7	5
CC1CCCN(c2ncnc3c2nnn3C)C1 (configuration not stated)	-3	4	.	.	-5
COC(=O)C1=CO[C@@H](C)[C@H]2CN3CCc4c([nH]c5ccccc45)[C@@H]3C[C@H]12	0	-7	18	-52*	14
CCN1CCCC1CNC(=O)C(=O)Nc1ccc(OC)cc1 (configuration not stated)	1	3	-6	4	3
O=C(CCCn1c(SCC(=O)NCC2CCCO2)nc2ccccc2c1=O)NCc1ccccc1 (configuration not stated)	2	0	20	-1	0
Cc1cc(OCCCSc2nc(-c3ccc(C(C)(C)C)cc3)nc3cc(=O)[nH]n23)ccc1Cl	0	4	.	6	20
O=C(NCc1ccccc1)c1cc(C2CCCCN2S(=O)(=O)c2cccs2)on1 (configuration not stated)	.	.	2	.	-4
COc1ccc(Cc2nnc(NC(=O)C3CC(=O)N(c4ccccc4C)C3)s2)cc1OC (configuration not stated)	7	-4	-64*	-8	-8
CCc1ccccc1NC(=O)N1CCN(Cc2nc3ccc(C)cc3o2)CC1	-1	0	.	-4	2
CCOC(=O)[C@]12CCCC=C1N(Cc1ccc(Cl)cc1Cl)C(=O)[C@H](CC(=O)N1CCN(C(=O)c3ccco3)CC1)C2	.	.	8	.	6
O=C(NC1CCCCC1)c1ccc2c(c1)N(Cc1cccc(Cl)c1)C(=O)c1ccccc1S2(=O)=O	2	-5	.	-1	-10
CCOC(=O)Cn1c(=O)oc2cc(S(=O)(=O)N3CCN(c4ccccc4OC)CC3)ccc21	2	0	.	-9	-4
CC(C)c1cccc(C2=CC(=O)C[C@H](c3ccc(F)cc3)C2)c1	6	-14	-28	-39*	-36
SMILES	D1 agonist	D1 PAM	DRD3 antagonist	D1 antag	DRD3 agonist
COc1cccc(NS(=O)(=O)c2ccc(S(=O)(=O)N3CCCC3)cc2)c1	9	-5	4	-28	0
OC[C@H]1O[C@@H](O[C@@H]2[C@@H](CO)O[C@@](O)(CO)[C@H]2O)[C@H](O)[C@@H](O)[C@H]1O	-1	-7	9	-36*	6
O=C(O)C1CCN(C(=O)c2csc(-c3ccc4c(c3)CCO4)n2)CC1	3	1	-8	-34*	-3
Cc1ccc2cccc(NC(=O)c3ccc(C#N)cc3F)c2n1	0	-2	.	-6	-3
CN(C)CCCN(C(=O)c1ccc2c(c1)OCCO2)c1nc2ccc(Cl)cc2s1	33*	-3	.	-23	.
CCOC(=O)c1ccc(Nc2cc(C)nc(-c3ccccc3O)n2)cc1	2	-6	49	-17	68*
CC(=O)Oc1ccc(C(=O)[C@H]2[C@H]3C(=O)N(c4ccccc4)C(=O)[C@H]3[C@@H]3C=CC=NN32)cc1	7	3	-25	-24	-7
O=S(=O)(c1ccc(F)cc1)N1CCN(C(=S)NCc2ccccc2)CC1	4	-4	12	-31*	-19
CCOC(=O)C1=C(C)N(Cc2ccccc2)C(=O)NC1c1ccccc1OS(=O)(=O)c1ccccc1[N+](=O)[O-] (configuration not stated)	.	.	0	.	46*
CCCn1ncc(CN2CCN(Cc3ccc(C)o3)C(CCO)C2)c1C (configuration not stated)	2	-11	-8	5	-29
Cc1ccc(-c2cnc(C(O)c3cc(C)cc(C)c3)[nH]2)cc1 (configuration not stated)	.	.	13	.	-5
CCCCCCSc1ccc(-c2nc3ccc(C)cn3c2NCc2ccccc2)cc1	0	-10	7	-36*	15
Cc1cccc(N2CCN(C(=O)CCc3nc4ccccc4[nH]3)CC2C)c1 (configuration not stated)	-1	.	2	-12	-1
O=C1CCCN1C(=O)COc1ccccc1[N+](=O)[O-]	4	-5	-3	2	38*
NS(=O)(=O)c1cccc(NC(=O)CCSc2ccccc2Cl)c1	1	0	18	-10	-1
Fc1ccc(OCCCCCCN2CCCC2)cc1	6	-5	-29	-19	-33
CC(C)C[C@H](NC(=O)OC(C)(C)C)c1nnc(SCc2cccc(F)c2)o1	31*	6	-17	-13	-3
COCCN1C(=O)CCC1(C)C(=O)NC1CCCCC1 (configuration not stated)	.	.	28	.	7
Cc1cc(=O)n(Cc2ccccc2)c2c1c(C)nn2C	5	-5	.	-12	3
CC1CC(C)(C)CC2(C1)NC(=O)N(CC(=O)Nc1ccc3c(c1)OCO3)C2=O (configuration not stated)	.	.	2	.	-1
CC(C)(C)SCCNC(=O)/C=C/c1ccc([N+](=O)[O-])cc1	13	-5	-7	-36*	-2
O=C(CNCc1ccccc1Cl)Nc1ccccc1N1CCCCC1	1	8	-60*	10	-24
FC(F)(F)c1nc2nc(Cl)c(Cl)nc2n1CCCN1CCOCC1	.	.	-57*	.	-19
CCOC(=O)N1CCC(NC(=O)C2CCN(S(=O)(=O)c3cccc4cccnc34)CC2)CC1	3	-4	23	-7	0
OCCN1CCN(c2nc(NCc3ccco3)c3ccccc3n2)CC1	3	-6	-82*	-5	-20
SMILES	D1 agonist	D1 PAM	DRD3 antagonist	D1 antag	DRD3 agonist
CC(C)(C)C1CCc2c(sc(NC(=O)C3CC=CCC3C(=O)O)c2C#N)C1 (configuration not stated)	0	0	8	-40*	7
CCN1CCN(c2nc(Nc3ccccc3)nc(N)c2[N+](=O)[O-])CC1	1	-7	-12	14	-1
COc1ccc2[nH]c3c(c2c1)CCN1C(=O)N([C@@H](C)C(=O)NCc2ccc(C)cc2)C(=O)[C@]31C	3	0	2	-2	31*
O=S(=O)(c1ccc(N2CCC(c3ccc(Cl)cc3)=N2)cc1)N(CCO)CCO	121*	28	12	60	2
CCC(=O)c1c[nH]c(C(=O)NCc2cccnc2)c1	5	17	-22	-3	-10
Cc1ccc(CC2(C)C(=O)Nc3c(Cl)ccc(Cl)c32)cc1 (configuration not stated)	.	.	9	.	4

Screening results: PubChem, National Center for Advancing Translational Sciences (NCATS)
